Screens from PubChem BioAssay.
Statin myotox sup: suppressors of simvastatin-induced myotoxicity in C2C12 myotubes | ATP luminescence, 48 h; scaled: DMSO 0, geranylgeraniol control 100 | rescue of ATP level, % at 7.49 µM | 330,000 tested, 0.78% active | AID 602340;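 active means mean ATP rescue above about 67%, or every replicate alone reaching that limit, limit read from the data, passing the limit was not always enough; inconclusive means no clear call, values can overlap the other calls; inactive means mean under the limit and some replicate under it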;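 further: myotubes were challenged with 10 µM simvastatin during compound exposure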
GAA850 FXN act: frataxin GAA850 promoter activation; HEK293 lucGAA850 FXN promoter luciferase reporter, 24 h; percent of 10 µM SAHA response; activation, % at 6 µM; 360,000 tested, 0.56% active; AID 540364;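 active means activation above the average of all compounds screened plus 3 SD, cutoff fixed separately per campaign, cut at about 7.5% in these data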
Wnt act: activates Wnt/beta-catenin signaling in a reporter cell assay. activation, % at 9.35 µM. 300,000 tested, 1.2% active. activator, plate reader; in the data active means activation above about 30%, passing the limit was not always enough; inconclusive means no clear call, values can overlap the other calls
esBAF inh: blocks esBAF chromatin remodeling in mouse ES cells; Bmi1-luciferase knock-in reporter, 24 h; 100% = twice the neutral-well signal; reporter increase, % at 12.5 µM; 350,000 tested, 2% active; AID 602393; in the data active means activation above about 40%; inconclusive means no clear call, values can overlap the other calls;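 further: a rise in the Bmi1 reporter signal indicates esBAF inhibition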
MITF TRPM1 HTS: activators of MITF-driven TRPM1 promoter activity in SK-MEL-5 cells. SK-MEL-5 TRPM1-promoter luciferase, 24 h; % of positive control, neutral wells = 0. activation, % at 12.5 µM. 300,000 tested, 0.75% active. AID 588334;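 active means mean activation of at least 80% with every replicate also reaching 80%; inconclusive means mean reaches 80% but some replicate falls short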
Numbers stand for hits; . = inactive; ? = inconclusive; / = not tested or not shown; ! = not active in a repeat. In the library only some 3.3% were active in any assay of this set; here they are far more common.

SMILES	Statin myotox sup	GAA850 FXN act	Wnt act	esBAF inh	MITF TRPM1 HTS
CCOC(=O)C(Cc1ccccc1)C(=O)Nc1nccs1 (stereo not given)	99	.	/	.	.
CCOc1ccc(NC(=O)c2nn(C)cc2Br)cc1	.	.	/	.	.
CCN1CCN(c2ccc(NC(=O)Cc3ccccc3)cc2)CC1	105	.	/	.	.
Cc1ccc(OCC(=O)Nc2ccc(O)c(-c3nc4ccccc4o3)c2)cc1	/	.	.	54	.
Cc1ccc(NC(=O)c2cccc(OC(F)F)c2)c(OC(F)F)c1	.	.	.	.	.
CCCN1CN(Cc2ccco2)c2nc3ccccc3n2C1	89	.	.	.	.
O=c1c2ccccc2nc2n1CCC2	/	.	.	/	.
CCCCc1nc(N2CCOCC2)c(C#N)c2c1COC(C)(C)C2	128	.	/	.	.
COc1ccc2oc(C(=O)c3ccccc3)c(N)c2c1	/	/	74	/	/
CCn1c(CSc2nc3ccccc3[nH]2)n[nH]c1=S	101	.	.	.	.
O=C(C[C@H]1C[C@H]2c3cc(NC(=O)C4CCC4)ccc3O[C@H]2[C@H](CO)O1)NCCN1CCCCC1	.	/	/	.	/
C[C@H]1CN([C@@H](C)CO)C(=O)c2cc(NC(=O)Cc3ccccc3)ccc2O[C@@H]1CN(C)S(=O)(=O)c1cccs1	98	/	/	.	/
CC(C)Cc1cc(C(=O)Nc2cccnc2)no1	.	.	.	57	/
O=c1[nH]nc(Cc2ccc(Cl)cc2Cl)c2ccccc12	140	.	.	.	.
O=C(Nc1ccncc1)c1cc2ccccc2cc1O	.	.	47	53	.
CN1C(=O)c2cc(NS(=O)(=O)c3ccc(Cl)cc3)ccc2OC[C@H]2O[C@H](CC(=O)O)CC[C@H]21	.	/	/	.	/
O=C(CNS(=O)(=O)c1cccc(Cl)c1)Nc1ccc(-c2nc3ccccc3s2)cc1	/	.	?	/	.
COc1ccc(NC(=O)N[C@H]2CC[C@H](CCNC(=O)Cc3ccncc3)O[C@@H]2CO)cc1	.	/	/	.	/
CO[C@H]1CN(C)C(=O)c2cc(NC(=O)Nc3ccc4c(c3)OCO4)ccc2OC[C@H](C)NC[C@H]1C	.	/	/	44	/
C[C@H](CO)N1C[C@H](C)[C@@H](CN(C)S(=O)(=O)c2cccs2)Oc2c(NC(=O)Nc3ccc4c(c3)OCO4)cccc2C1=O	.	.	.	57!	.
Cn1cc(Br)c(C(=O)NNC(=O)c2ccc(Cl)cc2)n1	.	.	51.3	.	.
CCOc1ccc(-c2ccc(SCc3ccccn3)nn2)cc1	/	.	.	/	.
Cc1ccc2oc(-c3cccc(NC(=O)c4ccc(Br)o4)c3)nc2c1	.	.	/	65	.
C[C@H](CO)N1C[C@H](C)[C@@H](CN(C)S(=O)(=O)c2cccs2)OCCCC[C@H](C)Oc2ccc(NC(=O)c3ccncc3)cc2C1=O	/	/	/	.	/
C[C@H]1CN([C@@H](C)CO)C(=O)c2cc(C#Cc3ccncc3)cnc2O[C@@H]1CN(C)CC1CCCCC1	.	/	/	.	/
SMILES	Statin myotox sup	GAA850 FXN act	Wnt act	esBAF inh	MITF TRPM1 HTS
O=C(c1ccc2oc(CCCc3ccccc3)nc2c1)N1CCCC1	.	.	35	71	.
CCc1cc(/C(Cc2cscn2)=N\O)c(O)cc1O	.	.	/	.	.
C[C@@H]1CCCCO[C@H](CN(C)C(=O)Nc2ccc3c(c2)OCO3)[C@@H](C)CN([C@@H](C)CO)C(=O)c2cc(NC(=O)c3ccccc3)ccc2O1	/	/	/	.	/
c1ccc(-c2cc3cc4c(cc3cn2)OCO4)cc1	.	.	63	.	.
O=C(CSc1nc2ccccc2[nH]1)NCc1ccccc1	.	.	.	43	/
Cc1ccc(-c2csc(N/N=C/c3ccco3)n2)c(C)c1	.	.	/	69	.
N#Cc1ccccc1NC(=S)NC(=O)c1cccs1	.	.	.	45	.
COc1c(OC(C)=O)ccc(/C=C/c2ccc3ccccc3n2)c1[N+](=O)[O-]	.	.	.	.	112.6
COc1ccc2nc(NC(=O)c3cc(C)oc3C)sc2c1	.	.	/	.	96
C/C(=N\Nc1ccc(C(=O)O)cc1)c1ccc2c(c1)Nc1ccccc1S2	.	.	.	52	124
COc1cccc(NC(=O)c2ccc3nsnc3c2)c1	.	.	.	56.3	.
O=C(c1ccccc1F)N1C[C@H]2[C@@H](c3ccccc31)[C@H](CO)N2C(=O)c1ccccc1	.	/	/	.	/
COc1ccc2c(c1)CC/C2=N\OC(=O)c1ccccc1C	/	.	.	/	117
CC(C)C#Cc1cnc2c(c1)C(=O)N([C@H](C)CO)C[C@H](C)[C@@H](CN(C)C(=O)c1ccc3c(c1)OCO3)O2	.	/	/	.	/
Cc1ccccc1-c1nc2cc(NC(=O)C3CC3)ccc2o1	.	.	.	63	.
Clc1ccc(-c2noc(CN3CCCC3)n2)cc1	.	.	.	44	/
CC(O)(c1cccnc1)c1nc(-c2ccc3ccccc3c2)cs1 (stereo not given)	.	.	.	57	/
CCC(=O)N1CCN(c2ccc(Cl)cc2NC(=O)c2ccc([N+](=O)[O-])o2)CC1	.	.	.	.	.
Cc1nnc(NC(=O)c2cccc(NC(=O)C(C)C)c2)s1	.	.	/	.	.
O=C(/C=C/c1cc2ccccc2o1)c1ccccc1O	/	.	39	/	?
O=C(Nc1nccs1)c1ccc(-c2ccc(Cl)cc2)o1	/	.	52	/	109
Cc1ccc(S(=O)(=O)Nc2ccc3c(c2)C(=O)N([C@@H](C)CO)C[C@H](C)[C@@H](CN(C)Cc2ccc(C(F)(F)F)cc2)OCCCC[C@@H](C)O3)cc1	/	/	/	.	/
Nc1ccc2oc(-c3cccc4ccccc34)nc2c1	89	.	/	.	.
COC(=O)c1ccc(/C=C/c2ccc3cccc(OC(C)=O)c3n2)cc1	/	.	/	/	.
CC(=O)Nc1ccc2oc(-c3ccccc3Br)nc2c1	/	.	/	/	.
SMILES	Statin myotox sup	GAA850 FXN act	Wnt act	esBAF inh	MITF TRPM1 HTS
C[C@@H](NC(=O)C[C@@H]1CC[C@H]2[C@@H](COC[C@@H](O)CN2Cc2cc(F)ccc2F)O1)c1ccccc1	.	/	/	.	/
CC(=O)c1cnc2cc(-c3ccccc3)nn2c1C	.	.	/	?	.
O=C(COC(=O)c1ccccc1O)NCCC1=CCCCC1	/	.	.	/	.
Fc1ccccc1CSc1nnc(-c2ccccc2)o1	.	.	68	.	103
COCC(=O)Nc1ccc2c(c1)C(=O)N(C)[C@@H]1CC[C@@H](CC(=O)NCCc3ccncc3)O[C@H]1CO2	.	/	/	.	/
O=c1c2ccccc2nc2c3ccccc3c(NCc3cccnc3)nn12	/	.	.	/	.
O=C(Nc1cccc([N+](=O)[O-])c1)c1cc2ccccc2cc1O	/	.	.	/	.
COc1ccc(C(=O)N/N=C(/C)c2cccc(NC(=O)c3ccncc3)c2)cc1OC	.	.	.	.	.
COC(=O)c1c(-c2ccc(OC)cc2)sc2ccc(N3CCOCC3)cc12	.	.	.	42	.
COc1ccc(C(=O)N2C[C@H]3[C@@H](c4ccccc42)[C@@H](CO)N3Cc2ccc(Cl)cc2)cc1	.	/	/	.	/
C[C@@H]1CN([C@@H](C)CO)C(=O)c2cc(Br)cnc2O[C@@H]1CN(C)C(=O)C1CCC1	.	/	/	/	/
